This passage reports inhibition results from PubChem BioAssay AID1210 (NMMLSC, 2008).

Activity calls are given as the source filed them.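 Rule for the calls: active = blocks over 70% of labeled estradiol binding at 10 µM, or over a set limit at 100 nM; inactive = the rest.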

Sequence of Estrogen receptor beta (Homo sapiens) (Q92731 whole entry, looked up): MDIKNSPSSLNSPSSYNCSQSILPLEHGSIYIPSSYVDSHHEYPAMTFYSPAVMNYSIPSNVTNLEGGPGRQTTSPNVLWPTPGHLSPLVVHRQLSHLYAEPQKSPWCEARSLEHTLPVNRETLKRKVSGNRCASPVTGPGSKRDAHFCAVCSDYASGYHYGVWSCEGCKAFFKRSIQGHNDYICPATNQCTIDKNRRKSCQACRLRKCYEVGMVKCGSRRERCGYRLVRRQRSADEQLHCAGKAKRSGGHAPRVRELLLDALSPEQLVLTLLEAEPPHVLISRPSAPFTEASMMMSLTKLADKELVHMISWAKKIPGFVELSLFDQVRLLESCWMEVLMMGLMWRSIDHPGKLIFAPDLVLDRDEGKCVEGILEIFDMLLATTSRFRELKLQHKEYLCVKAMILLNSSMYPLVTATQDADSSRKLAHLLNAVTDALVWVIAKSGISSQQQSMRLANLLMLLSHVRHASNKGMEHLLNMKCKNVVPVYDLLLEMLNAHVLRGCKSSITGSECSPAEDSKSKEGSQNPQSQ

One test concerns the target Estrogen receptor beta (Homo sapiens) (UniProt Q92731). Description: ERbeta ligand binders by competition, primary screen, cell-based, Cos7 ERbeta-GFP, flow cytometry (AID 1210).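 Note: 0% = DMSO vehicle wells and 100% = complete loss of labeled estradiol signal.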 The note with it: fluorescent estrogen binding, at 10 µM, stronger effect = higher value.
As a reminder, the inhibition is the change of the read-out against control, counted positive when it falls. With `O=C(Oc1cccc(-c2cnc3ccccc3n2)c1)c1ccco1`, the inhibition was 9% (inactive).

In the case of `CCCCNS(=O)(=O)c1ccc(NC(=O)C(Sc2ccccc2)c2ccccc2)cc1` (centres undefined), the inhibition is 41% (inactive).

On to `CN(C(=S)Nc1cccnc1)c1ccc(O)cc1`, for which the inhibition was 14% (inactive).

With `CC1Cc2ccccc2N1C(=O)CSc1nnc(-c2ccc(S(=O)(=O)N3CCCC3)cc2)o1` (centres undefined), the inhibition was 54% (inactive).

`Cc1nc2sccn2c1-c1nc(-c2cc3ccccc3o2)cs1`: the inhibition is 43% (inactive).

As for `CSC1=N/C(=C\c2ccc(Br)o2)C(=O)S1`, the inhibition was 26% (inactive).

On to `CC1(C)CCCN(C(=O)c2coc(=O)c(Br)c2)C1`, for which the inhibition was 49% (inactive).

In the case of `Oc1ccc(-c2cn3cc(C(F)(F)F)ccc3n2)cc1`, the inhibition was 41% (inactive).

For the compound `Nc1ccc2nc(-c3cccnc3)[nH]c2c1`, the inhibition is 50% (inactive).

For `Cc1ccc(-n2c(=O)c(C#N)cc3c(=O)n4cccc(C)c4nc32)cc1`, the inhibition is 72% (active).

Turning to `COc1ccc(N2Cc3cccc(C(=O)N4CCN(C(=O)c5ccco5)CC4)c3C2=O)cc1`, the inhibition was 29% (inactive).

Consider `CC(=O)NC12CC3CC(C1)CC(C(=O)OCC(=O)Nc1ncc(Cl)c(C)c1Cl)(C3)C2`, for which the inhibition is 12% (inactive).

Turning to `CC1CCCN(c2nc3c(c(=O)[nH]c(=O)n3C)n2Cc2ccccc2Cl)C1` (centres undefined), the inhibition is 38% (inactive).

Consider `O=c1oc2ccccc2cc1-c1ccc(O)cc1`, for which the inhibition was 58% (inactive).

Turning to `CCCNCC1COc2ccccc2O1` (centres undefined), the inhibition is 51% (inactive).

Consider `O=C(Oc1ccc(-c2cnc3ccccc3n2)cc1)c1ccc(Br)o1`, for which the inhibition is 72% (active).

Regarding `CCn1c(SCC(=O)Nc2ccc3c(c2)oc2ccccc23)nnc1-c1ccc(N)cc1`, the inhibition was 56% (inactive).

For the compound `COc1ccc(NC(=O)C(c2ccccc2)N(C)C(=O)c2ccc(=O)[nH]c2)cc1` (centres undefined), the inhibition was 17% (inactive).

With `O=[N+]([O-])c1cc(/C=N/N2CCN(C3c4ccccc4-c4ccccc43)CC2)ccc1Cl`, the inhibition was 21% (inactive).

`COc1ccc2c(c1)C1C=CCC1C(c1cc3c(cc1Br)OCO3)N2` (centres undefined): the inhibition is 0% (inactive).

As to `COc1cc(-c2nc3ccccn3c2/N=C/c2ccccc2)ccc1O`, the inhibition is 54% (inactive).

Consider `C=CCn1c(=O)c(C#N)cc2c(=O)n3ccccc3nc21`, for which the inhibition was 39% (inactive).

Staying with this test, now noted: fluorescent estrogen binding, ligand binding inhibition, at 0.1 µM, stronger effect = higher value.
As for `Cn1c(SCC(=O)Nc2sccc2C#N)nnc1-c1ccccc1`, the inhibition came to 13%.

As to `Cc1cnc(C(=O)OCC(=O)c2csc(N3CCCCC3)n2)cn1`, the inhibition was 23%.

Consider `CCOC(=O)c1sc(NC(=O)c2ccc3ncsc3c2)nc1C`, for which the inhibition turned out to be 24%.

As for `Cc1ccccc1Nc1nnc(SCC(=O)NC(=O)NCc2ccco2)s1`, the inhibition was found to be 67%.

`Cc1ccc(OCc2ccoc2C(=O)O)cc1C` had an inhibition of 8%.

With `CC(C)(C)NC(=O)c1ccc2c(c1)C1C3CCC(C3)C1C(c1ccccc1)N2` (centres undefined), the inhibition came out at 64%.

Compound `CC(C)(C)OC(=O)N1CCN(c2ccc(NC(=O)Cn3nnc(-c4ccccc4)n3)cc2)CC1` had an inhibition of 6%.

Compound `COc1ccc2c(c1)[nH]c1c(=O)n(N)cnc12` showed an inhibition of 30%.

In turn, `c1ccc(-c2nnc3sc(Cc4cccs4)nn23)cc1` registered an inhibition of 20%.

For `CC1=C(SCCC#N)S/C(=C2\SC(C)=C(SCCC#N)S2)S1`, the inhibition came out at 11%.

In turn, `Fc1ccc2c(c1)[C@H]1OCC[C@H]1[C@@H](c1ccco1)N2` gave an inhibition of 1%.

Turning to `COc1cc(OC)cc(C(=O)NC2CCN(C(=O)N3c4ccccc4Sc4ccccc43)CC2)c1`, the inhibition amounted to 16%.

`O=C1C2C3C=CC(C3)C2C(=O)N1c1cccc2cccnc12` (centres undefined) registered an inhibition of 51%.

As to `Cc1cc(C)c2c(c1)NC(c1cc3c(cc1Br)OCO3)C1CC=CC21` (centres undefined), the inhibition stood at 46%.

With `Cc1c(Cl)cccc1NS(=O)(=O)c1ccc2c(c1)C1C=CCC1C(c1ccc(C(=O)O)cc1)N2` (centres undefined), the inhibition was determined as 12%.

On to `Cc1nn2cc(-c3ccc(N)cc3)nc2s1`, for which the inhibition turned out to be 15%.

Compound `O=C(Nc1nc(-c2nc3ccccc3s2)cs1)C1COc2ccccc2O1` (centres undefined) showed an inhibition of 2%.

Turning to `O=C(Oc1cccc(-c2cnc3ccccc3n2)c1)c1ccco1`, the inhibition worked out at 4%.

Consider `CCCCNS(=O)(=O)c1ccc(NC(=O)C(Sc2ccccc2)c2ccccc2)cc1` (centres undefined), for which the inhibition is 14%.

Compound `CN(C(=S)Nc1cccnc1)c1ccc(O)cc1` registered an inhibition of 54%.

For `CC1Cc2ccccc2N1C(=O)CSc1nnc(-c2ccc(S(=O)(=O)N3CCCC3)cc2)o1` (centres undefined), the inhibition was 19%.

`Cc1nc2sccn2c1-c1nc(-c2cc3ccccc3o2)cs1` displayed an inhibition of 9%.

Regarding `CSC1=N/C(=C\c2ccc(Br)o2)C(=O)S1`, the inhibition turned out to be 43%.

Take `CC1(C)CCCN(C(=O)c2coc(=O)c(Br)c2)C1`: the inhibition amounted to 18%.

The compound `Oc1ccc(-c2cn3cc(C(F)(F)F)ccc3n2)cc1` yielded an inhibition of 10%.

Consider `Nc1ccc2nc(-c3cccnc3)[nH]c2c1`, for which the inhibition turned out to be 20%.

Take `Cc1ccc(-n2c(=O)c(C#N)cc3c(=O)n4cccc(C)c4nc32)cc1`: the inhibition worked out at 29%.
